This is a sample that favours compounds with a hit; in the whole collection about 3% have one here.
ClpP mod – qHTS Assay for Activators of ClpP; ATP-dependent Clp protease proteolytic subunit (Bacillus subtilis (strain 168)), P80244; purified B. subtilis ClpP, FRET peptide cleavage, 20 min; Potency, µM (top dose mostly 57.5 µM); actives 1.9% (n = 340,000); active = well fitted falling curve with a large enough effect; inconclusive = small, poorly fitted or top-dose-only effect; inactive = no such curve, though single readings can be large or run the other way; note: the source files actives as falling curves though it sought activators and does not explain the sign; nearly all actives have a fitted effect of over 65% in size
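Buffer: 100 mM Tris/HCl pH8, 100 mM KCl, 0.05% low protease BSA, 2.5% glycerol, 0.01% Tween-20. ClpP 10 microg/mL final; 20 min RT; delta FRET normalized to ADEP and DMSO controls.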
KCNH2 WT inh – qHTS for Inhibitors of KCHN2 3.1: Wildtype qHTS; Voltage-gated inwardly rectifying potassium channel KCNH2 (Homo sapiens), Q12809; U2OS, BacMam KCNH2, thallium flux FluxOr; active compounds read low; activity change, % at 1.84 µM; actives 0.37% (n = 340,000);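 active = maximum activity change below -70%; inconclusive = maximum activity change between -70% and -50%; inactive = maximum activity change above -50%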
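U2OS cells transduced with wild-type KCNH2 virus are loaded with FluxOr dye for 45 min, and thallium flux is measured in kinetic reads before and after stimulation buffer. Rate constants are normalized to DMSO controls.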
KCNH2 3.1 block – qHTS for Inhibitors of KCHN2 3.1: Mutant qHTS; Potassium voltage-gated channel subfamily H member 2, brain isoform KCNH2 3.1 (human); U2OS KCNH2 3.1, thallium flux FluxOr; active compounds read low; activity change, % (tested at about 1.8 µM); actives 0.95% (n = 340,000);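 active = maximum activity change below -70%; inconclusive = maximum activity change from -70% to -50%; inactive = maximum activity change above -50%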;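 note: thallium influx rate constant from kinetic fluorescence after stimulation buffer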
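Thallium flux read-out: FluxOr dye with Red40 quencher in HBSS/HEPES, 45 min at RT. Rate constants from kinetic reads were normalized to positive and negative DMSO controls. Cells: U2OS virally expressing the 3.1 isoform.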
ALOX12 inh – Primary qHTS assay for inhibitors of human arachidonate 12S-lipoxygenase (ALOX12): Round 2. actives 1.1% (n = 580,000). Potency, µM (series often up to 108 µM), usual class: inhibitors. purified 12hLO, xylenol orange hydroperoxide absorbance. AID 1671190, 2021; active = well fitted inhibition curve with a large enough effect; inconclusive = small, poorly fitted or top-dose-only effect, or another doubt; inactive = no such curve, though single readings can be large or run the other way
Target sequence (P18054 whole entry, looked up): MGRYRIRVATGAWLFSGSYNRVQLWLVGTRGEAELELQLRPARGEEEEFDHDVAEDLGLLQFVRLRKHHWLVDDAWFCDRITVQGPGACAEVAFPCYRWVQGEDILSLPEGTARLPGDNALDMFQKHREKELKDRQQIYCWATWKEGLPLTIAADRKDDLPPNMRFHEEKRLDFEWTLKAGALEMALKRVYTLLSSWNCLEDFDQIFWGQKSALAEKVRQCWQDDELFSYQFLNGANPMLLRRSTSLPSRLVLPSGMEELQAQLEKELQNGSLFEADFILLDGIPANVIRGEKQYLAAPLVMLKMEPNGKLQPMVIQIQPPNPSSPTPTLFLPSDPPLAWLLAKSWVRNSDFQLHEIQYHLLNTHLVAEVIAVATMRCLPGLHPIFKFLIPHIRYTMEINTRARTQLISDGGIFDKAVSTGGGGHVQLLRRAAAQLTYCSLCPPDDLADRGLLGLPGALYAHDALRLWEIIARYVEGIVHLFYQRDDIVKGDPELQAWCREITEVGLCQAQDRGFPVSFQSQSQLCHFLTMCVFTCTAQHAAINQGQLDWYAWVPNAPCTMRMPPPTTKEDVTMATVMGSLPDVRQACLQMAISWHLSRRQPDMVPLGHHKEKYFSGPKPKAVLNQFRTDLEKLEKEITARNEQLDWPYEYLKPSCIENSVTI
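Purified human 12hLO (150 nM final) in 25 mM Hepes, 0.01% Triton X-100, pH 7.0 was preincubated 15 min at room temperature with compound. Then 40 uM arachidonic acid was added, 30 min. Hydroperoxide was read by Fe-XO absorbance ratio 573/405 nm.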
BCR signal inh – qHTS Assay to Find Inhibitors of Chronic Active B-Cell Receptor Signaling. AID 493014, 2011. ABC-DLBCL IkBa-CBG/CBR reporter, luminescence ratio, 4 h. Potency, µM (series often up to 46.1 µM), most hits filed as inhibitors. actives 0.05% (n = 340,000); active = well fitted inhibition curve with a large enough effect in the signal ratio, with a control signal flat, not every such curve was filed as active; inconclusive = small, poorly fitted or top-dose-only effect, or effect the other way, or a change in a side signal; the % refers to the signal ratio
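Cell line TMD8 (human ABC DLBCL), stably expressing tet-inducible CBG68-IkBa fusion and CBR; IMDM/0.5% FBS; cpd up to 46 uM; dox induction, 4 h, 37C/5% CO2; dual luminescence; green/red ratio; MG132 control.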
LDHA block – qHTS assay for inhibitors of human lactate dehydrogenase | L-lactate dehydrogenase A chain (Homo sapiens), P00338 | activity change, % (values are at about 110 or 230 µM) | actives 0.15% (n = 480,000) | AID 1347041, 2019 | purified LDHA, NADH/diaphorase-resazurin fluorescence; active compounds read low; in the data active = activity change below about -30%; inconclusive = mostly about -25% to -30%
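Resorufin fluorescence (ex540/em590), read at 0 and 20 min after diaphorase/resazurin addition, reports the NADH left after a 5 min room-temperature reaction of 2 nM human LDH5 with 0.06 mM NADH and 0.2 mM pyruvate.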
Large screens that a line does not name were inactive.

COc1ccc(S(=O)(=O)NC2CC2)c2cccnc12	none (no result: ClpP mod, KCNH2 WT inh, KCNH2 3.1 block, BCR signal inh)
O=C1OCC2(CCN(Cc3c[nH]c4ccccc34)C2)N1Cc1ccccc1 (centres undefined)	ALOX12 inh 50µM (no result: ClpP mod, KCNH2 WT inh, KCNH2 3.1 block, BCR signal inh, LDHA block)
COC(=O)CSc1nc(-c2ccc(C)cc2)c2c(c1C#N)CCCC2	ClpP mod 28µM, KCNH2 3.1 block -73
O=C(NC(=S)Nc1ccccc1N1CCOCC1)c1ccccc1F	ALOX12 inh inconclusive, BCR signal inh inconclusive
S=c1[nH]nc(-c2cc(-c3ccccc3)n[nH]2)n1/N=C/c1ccc(Cl)c(Cl)c1	ALOX12 inh inconclusive, BCR signal inh inconclusive, LDHA block -42 (no result: ClpP mod)
O=C(NC(=S)Nc1ccccc1N1CCN(C(=O)c2ccccc2)CC1)c1ccccc1F	ClpP mod 32µM, ALOX12 inh inconclusive (no result: KCNH2 3.1 block)
O=C(/C=C/c1cccs1)Nc1scc(-c2ccccc2)c1C(=O)O	ALOX12 inh 44.7µM, BCR signal inh inconclusive (no result: ClpP mod)
COc1ccc(N(C)C(=O)c2ccc3nc(-c4ccccc4)c(-c4ccccc4)nc3c2)cc1	BCR signal inh inconclusive
Oc1ccccc1/C=N/n1c(COc2ccccc2)n[nH]c1=S	ClpP mod 35.5µM, BCR signal inh inconclusive
COc1ccc(CCNCC(O)COc2ccc(Cl)cc2)cc1OC (centres undefined)	KCNH2 3.1 block inconclusive
COc1cccc(CN2CCCC(Cc3ncc(C)n3Cc3ccccc3)C2)c1OC (centres undefined)	none (no result: ClpP mod, KCNH2 WT inh, KCNH2 3.1 block, BCR signal inh, LDHA block)
Cc1nn(-c2ccccc2)c(CSc2ccc3c(c2)OCCCO3)c1C#N	ALOX12 inh inconclusive (no result: ClpP mod, KCNH2 WT inh, KCNH2 3.1 block, BCR signal inh)
CSc1nc2ccccc2n1Cc1cccc(F)c1	BCR signal inh inconclusive
C/C(=N\N1C(=O)c2ccccc2NC1c1ccccc1)c1ccccc1O (centres undefined)	none
O=C(O)C1CCN(S(=O)(=O)c2ccc(Cl)c(Cl)c2)CC1	none (no result: ClpP mod, KCNH2 WT inh, KCNH2 3.1 block, BCR signal inh)
O=C(O)c1nn(-c2ccccc2)nc1-c1nn(-c2ccccc2)nc1C(=O)O	ClpP mod 25.1µM, ALOX12 inh inconclusive
O=C(NCc1ccccc1C(F)(F)F)C12CN(Cc3ccccc3)CC1C(c1ccc([N+](=O)[O-])cc1)=NO2 (centres undefined)	KCNH2 3.1 block -118, ALOX12 inh inconclusive
COc1ccc(OC)c(NC(=O)Cc2sc(C)nc2-c2cccs2)c1	none (no result: ClpP mod, KCNH2 WT inh, KCNH2 3.1 block, BCR signal inh)
CC1(CCc2ccccc2)NC(=S)N(c2ccc(Cl)cc2)N1 (centres undefined)	ALOX12 inh inconclusive, BCR signal inh inconclusive
Cc1ccc(/C=C(\C#N)C(=O)NC2CCCC2)o1	none (no result: ClpP mod, KCNH2 WT inh, KCNH2 3.1 block, BCR signal inh)
CN(C(=O)c1ccc(C(=O)N(C)c2ccccc2)cc1)c1ccccc1	ALOX12 inh inconclusive (no result: ClpP mod, KCNH2 WT inh, KCNH2 3.1 block, BCR signal inh)
CC1(C)Oc2cc(N)c([N+](=O)[O-])cc2O1	ClpP mod 31.6µM, ALOX12 inh inconclusive
Cc1ccc(Cn2c(C3CCN(C(=O)c4cccc(F)c4)CC3)n[nH]c2=O)cc1	ALOX12 inh 44.7µM (no result: ClpP mod, KCNH2 WT inh, KCNH2 3.1 block, BCR signal inh, LDHA block)
CC(C)[C@H](NC(=O)[C@@H](NC(=O)C1CC(=O)N(c2ccc(F)cc2)C1)C(C)C)C(=O)O (some centres undefined)	ALOX12 inh inconclusive (no result: ClpP mod, KCNH2 WT inh, KCNH2 3.1 block, BCR signal inh)
COC(=O)c1nnn(-c2ccc(F)c(Cl)c2)c1C(=O)OC	KCNH2 3.1 block -70.3 (no result: ClpP mod)
Cc1ccc(-c2noc([C@@H]3C[C@@H](O)CN3Cc3ncc[nH]3)n2)cc1F	none (no result: ClpP mod, KCNH2 WT inh, KCNH2 3.1 block, BCR signal inh, LDHA block)
CCOc1nc(-c2ccc(C)cc2)ccc1-c1noc(COC)n1	ClpP mod 32µM
COc1cccc(CNC(=O)Cn2c(-c3ccc(F)cc3)nc(C)c(CCO)c2=O)c1	none (no result: ClpP mod, KCNH2 WT inh, KCNH2 3.1 block, BCR signal inh, LDHA block)
COC[C@@H]1CCCN1c1ccc2c(c1)O[C@H](COCc1ccccc1)CN([C@@H](C)c1ccccc1)S2(=O)=O	ClpP mod inconclusive (no result: KCNH2 WT inh, KCNH2 3.1 block, BCR signal inh)
N#Cc1nc(-c2ccc(COc3ccccc3)o2)oc1N1CCCCC1	ClpP mod 32µM (no result: KCNH2 WT inh, KCNH2 3.1 block, BCR signal inh)

Screening results (PubChem BioAssay)
